# Measurements taken from PubChem BioAssay (Tox21).
# Inconclusive results are not listed. The source made the active and inactive calls. The call rests on the fitted dose curve; in most records, active means well fitted activation curve with a large enough effect; inconclusive means small, poorly fitted or top-dose-only effect; inactive means flat fitted curve, though single readings scatter.
# Assay: qHTS assay to identify small molecule phospholipidosis (PLD) inducers (AID 1259344)
# Conditions: HepG2 phospholipidosis, LipidTOX Red imaging, 24 h; series mostly up to 38.3 µM; PLD induction: at the top concentration
# Source text: National Center for Advancing Translational Sciences [NCATS]
# Drug-induced Phospholipidosis (PLD) caused by cationic amphiphilic drugs is characterized by the appearance of unicentric or multicentric-lamellar bodies when viewed under electron microscope. Electron microscopy is the gold standard method for PLD detection, however, this method is time-consuming and labor intensive, making it unsuitable for evaluating a large set of compounds. A cell-based phospholipidosis assay has been developed using the LipidTox reagent in HepG2 cells and miniaturized into a 1536-well plate format. Drug induced phospholipid accumulation is stained with the LipidTox dyes in red color which then is determined using an automated high content screening system.
# HepG2 cells are dispensed at 900 cells/3 uL/well into Collagen I-coated 1536-well black-wall/clear-bottom assay plates (Greiner Bio-One, Monroe, NC) using the Multidrop Combi 8 channel dispenser (Thermo Fisher, Waltham, MA, USA). The assay plates are incubated at 37 C for 4 hours to allow the cell attachment. 3 uL of 1:500 LipidTOX Red dye is added using the dispenser, and then 23 nL compounds are added via a Wako Pintool station (Wako Automation, San Diego, CA). Amiodarone, a known PLD inducer, was used as a positive control and DMSO was used as a negative control. The assay plates were then incubated at 37 C for 24 hours.
# For fixations, 4 uL of 8% paraformaldehyde fixative solution containing 10 ug/mL Hoechst 33342 in Dulbecco's phosphate-buffered saline (DPBS) is added using a Kalypsys washer/dispenser (Kalypsys, San Diego, CA, USA). After incubation at room temperature for 30 min, the assay plates are washed once with DPBS using a Kalypsys washer/dispenser. The assay plates are then sealed and stored at 4 C before imaging. The fluorescence intensities (595 nm excitation, 615 nm emission for LipidTOX; 352 nm excitation, 461 nm emission for Hoechst 33342) are measured using an ImageXpress Micro Widefield High Content Screening System (Molecular Devices, Sunnyvale, CA, USA) with a 20x Plan Fluor objective. Images are acquired for one site in each well and analyzed with the MetaXpress software (Molecular Devices) using the Transfluor module. Several algorithmic outputs, such as pit count per well, pit count per cell, pit integrated intensity per well, and pit integrated intensity per cell, are used for quantitative image analysis for PLD.
# On the % scale 0 is the no-effect control and ±100 the full control effect.
Compound,PLD induction,outcome
CC(C)C[C@H](NC(=O)CNC(=O)[C@H](Cc1ccc(O)cc1)NC(=O)[C@H](CO)NC(=O)[C@H](Cc1c[nH]c2ccccc12)NC(=O)[C@H](Cc1cnc[nH]1)NC(=O)[C@@H]1CCC(=O)N1)C(=O)N[C@@H](CCCN=C(N)N)C(=O)N1CCC[C@H]1C(=O)NCC(N)=O (stereo in doubt),-0.673% (inactive),–
CN1CCN(CC(=O)N2c3ccccc3C(=O)Nc3cccnc32)CC1,4.8% (inactive),–
CC(C)NCC(O)COc1cccc2[nH]ccc12 (stereo not given),-0.659% (inactive),–
CCOc1cc(NC(C)=O)ccc1C(=O)OC,-0.0915% (inactive),–
CC(=C(CCOC(=O)C(C)C)SSC(CCOC(=O)C(C)C)=C(C)N(C=O)Cc1cnc(C)nc1N)N(C=O)Cc1cnc(C)nc1N,-1.12% (inactive),–
O=C(NCCc1c[nH]c2ccccc12)c1cccnc1,-0.0944% (inactive),–
CC(=O)NCc1c(I)c(NC(C)=O)c(I)c(C(=O)O)c1I,0.298% (inactive),–
CCOC(=O)[C@H](CCc1ccccc1)N[C@@H](C)C(=O)N1C(=O)N(C)C[C@H]1C(=O)O,-0.19% (inactive),–
COc1ccc(S(=O)(=O)N2c3ccc(Cl)cc3[C@@](O)(c3ccccc3Cl)[C@H]2C(=O)N2CCC[C@@H]2C(N)=O)cc1OC,2.4% (inactive),–
CN(C)C(=O)CNC(=O)Cc1ccccc1,-1.56% (inactive),–
Cc1nc2n(c(=O)c1CCN1CCC(c3noc4cc(F)ccc34)CC1)CCC[C@H]2O,1.42% (inactive),–
CC(=O)OC(C)OC(=O)C(C)c1ccc(-c2ccccc2)c(F)c1 (stereo not given),–,inactive
Cc1c(I)c(=O)n(-c2ccccc2)n1C,-0.619% (inactive),–
COP(=O)(OC)OC(c1ccc(Cl)cc1)P(=O)(OC)OC (stereo not given),-0.66% (inactive),–
Cc1ccsc1/C=C/C1=NCCCN1C,-0.475% [at 15.5 µM] (inactive),–
O=C(OCC1(COC(=O)c2cccnc2)CCCC(COC(=O)c2cccnc2)(COC(=O)c2cccnc2)C1O)c1cccnc1,-0.577% (inactive),–
C[C@H](N)[C@H](O)c1cccc(O)c1,-0.177% [at 15.5 µM] (inactive),–
COc1ccc(C2CNC(=O)C2)cc1OC1CCCC1 (stereo not given),-0.574% [at 15.5 µM] (inactive),–
CC(C)=O,-0.502% (inactive),–
O=C1O[C@@H]2[C@@H](O)[C@H](O)O[C@@H]2[C@H]1O,-3.73% (inactive),–

Compound,PLD induction,outcome
O=C1c2cccc3c2[C@H](CCC3)CN1[C@@H]1CN2CCC1CC2,3.75% (inactive),–
CCOC(=O)c1ccc(OC(=O)CCCCCN=C(N)N)cc1,2.03% [at 15.5 µM] (inactive),–
CC1=C(C(=O)O)N2C(=O)[C@@H](NC(=O)[C@H](N)c3ccc(O)cc3)[C@H]2SC1,-0.748% [at 15.5 µM] (inactive),–
Cc1cc(C(C)(C)C)c(O)c(C)c1CC1=NCCN1,3.92% (inactive),–
N[C@@H](CCC(=O)N[C@@H](CS)C(=O)NCC(=O)O)C(=O)O,1.01% (inactive),–
CC(CC=O)CCCC(C)(C)O (stereo not given),-0.365% (inactive),–
N[C@@H](COP(=O)(O)O)C(=O)O,0.0794% (inactive),–
O=C(NCCN1CCOCC1)c1ccc(Cl)cc1,–,inactive
CC(C(=O)O)c1ccc2c(c1)CC(=O)c1ccccc1S2 (stereo not given),-3.38% (inactive),–
Cc1cc(NC(=O)C2=C(O)c3ccccc3S(=O)(=O)N2C)no1,0.0681% (inactive),–
O=C(NCC(O)CO)c1c(I)c(C(=O)NCC(O)CO)c(I)c(N(CCO)C(=O)CO)c1I (stereo not given),1.62% [at 15.5 µM] (inactive),–
CC1(C)S[C@@H]2[C@H](N=CN3CCCCCC3)C(=O)N2[C@H]1C(=O)O,-0.4% (inactive),–
COc1cc2c(cc1OC)[C@@H]1CC(=O)[C@@H](CC(C)C)CN1CC2,-0.821% (inactive),–
C[C@@H](O)[C@H]1C(=O)N2C(C(=O)O)=C(SCCN=CN)C[C@H]12,-0.0963% [at 15.5 µM] (inactive),–
CCN1CCc2nc(N)oc2CC1,-0.657% (inactive),–
O=C(O)Cc1cn(-c2ccccc2)nc1-c1ccc(Cl)cc1,-0.807% (inactive),–
O=C(Nc1ccc(Cl)c(Cl)c1)C1CC1,0.247% (inactive),–
NS(=O)(=O)c1ccc(NC(=O)CCC(=O)O)cc1,-0.922% (inactive),–
CCCCNc1ccc(C(=O)OCCN(C)C)cc1,4.14% [at 15.5 µM] (inactive),–
O=C(CCN1CCN(CCO)CC1)N1c2ccccc2Sc2ccc(C(F)(F)F)cc21,15.7% (inactive),–
